Screens from PubChem BioAssay.
A selection: hits, their analogues and other compounds. The true share with any hit is near 21%.
Pf growth 48h – inhibits P. falciparum growth in the first generation, 48 h; AID 504832; actives 5.9% (n = 310,000); P. falciparum luciferase growth in erythrocytes, 48 h; Potency, µM (top dose mostly 28.7 µM), for the others: at the highest dose activity change, negative = inhibition, hits mostly inhibitors; further: potency means the concentration at half of the fitted maximal effect; on the % scale 0 is the no-effect control and ±100 the full control effect
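Cell-based growth assay: transgenic P. falciparum expressing firefly luciferase, cultured in red cells within RPMI 1640 containing 0.5% w/v Albumax, 24 mM bicarbonate and gentamycin. A drop in luciferase activity indicates inhibition.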
HCV inh – HCV inhibition; actives 3.4% (n = 340,000); Huh7.5.1 HCVcc-Cre infection, luciferase reporter, 44 h; Potency, µM (top dose mostly 41.8 µM), inactives show at the top dose activity change, negative = inhibition, most hits filed as inhibitors; further: potency means the concentration at half of the fitted maximal effect; on the % scale 0 is the no-effect control and ±100 the full control effect
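Cells seeded at 1,000/well and cultured 4 h, then compounds added followed by HCVcc-Cre virus (~0.5 moi). After 44 h further culture, luciferase substrate was added, plates held 15 min at room temperature, and luminescence read for 15 sec.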
HCMV antiviral – inhibitors of human cytomegalovirus | HFF cells, HCMV-luciferase reporter, 72 h; active compounds read low | actives 4.5% (n = 410,000) | AID 1259415 | activity change, negative = inhibition, % at 57.5 µM; in the data active means activity change below about -60%; inconclusive means no clear call, values can overlap the other calls; inactive means above about -39%; further: on the % scale 0 is the no-effect control and ±100 the full control effect
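Steps: HFFs plated, 16 h 37C; compounds added; HCMV-luciferase added to MOI 1 PFU/cell; 72 h 37C; OneGlo reagent, 5 min room temperature; luminescence read, normalized to controls.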
CHX counter – counter-screen for Shiga toxin inhibitors: cycloheximide protein synthesis inhibition. cell reporter, cycloheximide protein synthesis inhibition counterscreen. max response, %. actives 12% (n = 300,000). AID 2314; in the data active means max response mostly above about 13%, no sharp cut-off; inactive means mostly below about 14%; further: read at 38.3 µM for the half of the compounds with a filed dose; 0% is about no effect
Shiga toxin inh – inhibitors of Shiga toxin in Vero cells; Vero cells, Shiga toxin protein synthesis inhibition reporter; inhibition, % at 38.7 µM; actives 9.2% (n = 290,000); AID 2315; in the data active means inhibition mostly above about 28%, no sharp cut-off; inactive means mostly below about 43%; further: 0% is about no effect
Pf growth 96h – P. falciparum growth inhibition at 96 hour, primary screen for plastid delayed-death inhibitors | Potency, µM (doses to about 28.7 µM), for inactives: at the top dose activity change, negative = inhibition, actives largely listed as inhibitors | P. falciparum luciferase reporter growth, 96 h | AID 504834 | actives 6.9% (n = 320,000); further: potency means the concentration at half of the fitted maximal effect; on the % scale 0 is the no-effect control and ±100 the full control effect
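Luminescence readout: decreased luciferase signal marks inhibited growth of reporter-expressing P. falciparum in infected red cells (2% hematocrit, 0.05% parasitemia final), exposed to compound two generations (96 h, 37 C, 5% CO2).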
The depositor's hits bear a star; i = inactive; u = inconclusive; x = no result given; [ ] = remark or other dose. Unless noted, the call rests on the fitted dose curve; in most records, active means well fitted inhibition curve with a large enough effect; inconclusive means small, poorly fitted or top-dose-only effect, or another doubt; inactive means no such curve, though single readings can be large or run the other way.

SMILES	Pf growth 48h	HCV inh	HCMV antiviral	CHX counter	Shiga toxin inh	Pf growth 96h
O=C(CCc1nnc(C2(c3ccc(Cl)cc3)CCC2)o1)N1CCCC1	0%	13%	0	25*	75*	0%
Cn1cccc1C(=O)NC(=O)COC(=O)CCNS(=O)(=O)c1ccc(Cl)cc1	x	16%	2	x	x	x
COc1ccc(CCn2c(=N)c(C(=O)NC3CCCC3)cc3c(=O)n4ccccc4nc32)cc1	u	u	-101*	-1	-6	u
CN(CC(=O)Nc1ccc(F)c(F)c1F)C(=O)c1cc(-c2ccncc2)nc2ccccc12	u	u	-13	x	x	u
Cc1ccc(CNc2ncnc3c2cnn3-c2ccc(Cl)cc2)cc1	x	x	0	x	x	x
CCC(C)NC(=O)c1ccc(CNS(=O)(=O)c2ccc3c(c2)C(C)(C)C(=O)N3C)cc1 (stereo not drawn)	0%	-4%	33	-3	-4	9.3µM*
COc1cccc(NC(=O)C2(C)CCN2C(=O)Cc2cccc3ccccc23)c1 (stereo not drawn)	x	x	-30	x	x	x
O=C(NN(c1ccccc1)c1ccccc1)c1ccc([N+](=O)[O-])o1	u	u	-93*	27	24	-22%[5.75 µM]
COC(=O)[C@H](C)NC(=O)Nc1cccc(Br)c1	-4%	-2%	-39	9	-5	3%
O=C(O)c1cc(N/N=C/c2ccc(N3CCOCC3)s2)ccc1Cl	22%	6%	1	45*	64*	3%
O=C(Nc1ccnn1C1CCN(C/C=C/c2ccccc2)CC1)c1ccccc1Cl	u	x	22	8	5	31%
O=C(Nc1nc2c(F)cc(F)cc2s1)C1CCN(C(=O)c2ccc(F)cc2)CC1	91%	-20%	11	x	x	117%
CS(=O)(=O)N1CCN(C(=O)Cc2ccc(Br)cc2)CC1	28%	12%	-8	1	x	-22%
O=C(Cc1ccccc1)Nc1ccc(CN2CCOCC2)cc1	106%	9%	-30	31*	81*	-13%
CCOc1ccc(CCNC(=O)c2cc3c(=O)[nH]c4ccc(C)cc4c3s2)cc1OCC	x	x	-2	x	x	x
CCOC(=O)c1[nH]c(C)c(C(=O)N2CCCC(Nc3ccc(C)c(C)c3)C2)c1C (stereo not drawn)	-8%	-4%	-27	-4	-5	43%
O=C(CSc1ccc(Cl)cc1)NC(=O)NCc1ccco1	12%	-18%	22	-1	19	50%
N#CC1=C(N)N=C(SCc2cccc3ccccc23)C(C(N)=O)C12CCCCC2 (stereo not drawn)	x	14%	-29	-3	-11	12µM*
CCOc1ccc(NC(=O)CSCC(=O)O)cc1	12%	11%	7	13	-16	x
CCOc1ccc(CNC(=O)CN2C(=O)C(c3ccccc3)Oc3cccnc32)cc1 (stereo not drawn)	u	u	-24	-2	2	u
NNc1nc2c(F)cccc2s1	75%	11%	5	84*	77*	84%
O=C(Nc1nnc2n1CCS2)c1ccc(Br)o1	-3%	28%	-8	1	-9	3%
S=c1[nH]nc(-c2cccs2)n1/N=C/c1cn(-c2ccccc2)nc1-c1cccs1	60%	u	95	12	3	56%
CCOC(=O)c1ccc(NC(=S)Nc2ccc(Cl)cn2)cc1	87%	7%	-26	-1	-4	-16%
O=C(Nc1ccc(F)cc1F)c1cc(-c2ccccc2O)no1	x	x	-1	x	x	x
SMILES	Pf growth 48h	HCV inh	HCMV antiviral	CHX counter	Shiga toxin inh	Pf growth 96h
Cc1cc(S(=O)(=O)NCC(c2ccc(F)cc2)N2CCN(C)CC2)ccc1F (stereo not drawn)	u	u	-20	x	x	u
COc1ccc2[nH]c3c(N4CCc5ccccc5C4)ncnc3c2c1	u	u	-88*	28*	13	u
COc1ccccc1NC(=O)c1c(N=Cc2ccccc2O)cnn1C	-10%	x	x	1	-15	4%
Cc1cc(C)c2c(CC(=O)NCc3ccco3)coc2c1	8%	-3%	-10	9	16	1µM*
O=C(CSc1nc2c([nH]c3ccccc32)c(=O)n1-c1cccc(Cl)c1)NCC1CCCO1 (stereo not drawn)	x	x	11	x	x	x
Cc1ccc(NC(=O)CCC(=O)N2CCOc3ccccc32)c(Cl)c1	38%	-1%	1	11*	17*	-29%
C=CCC1C=C(C)CC(CC=C)N1 (stereo not drawn)	-4%	14%	-17	9	-8	u
Cc1ccc(SCCC(=O)NCc2ccco2)cc1	14%	-7%	35	5	12	4%
Cc1cc(C)cc(NC(=O)Cn2c(SCc3cc(C)ccc3C)nc3ccncc32)c1	3%	-9%[8.37 µM]	x	76*	89*	112%
CN(C)CCNc1ncnc2c1sc1nc(N3CCCC3)c3c(c12)CC(C)(C)OC3	0%	13µM*	u	0	-10	-17%
CC(=O)N(Cc1cccnc1)c1nc2c(C)c(C)ccc2s1	x	x	0	x	x	x
Cc1ccc(CCNC(=O)c2oc(=O)c3ccccc3c2-c2ccc(C)cc2)cc1	x	x	-22	x	x	x
Cc1ccc(-c2noc(CN3CCC(C(N)=O)CC3)n2)cc1	84%	18%	34	41*	84*	5%
O=C(COC(=O)c1ccc(N2CCCC2=O)cc1)c1ccccc1	195%	2%	-35	31*	83*	223%
O=C(COc1ncnc2sccc12)Nc1cccc(S(=O)(=O)N2CCOCC2)c1	u	-27%	-3	x	x	-25%
Cc1cc(C)nc(SCc2cnc(C)nc2N)n1	u	20%	-33	0	-9	80%
CC(=O)Nc1ccc(NC(=O)CCn2cnnn2)cc1	-5%	21%	-38	-2	11	17%
COc1ccc(-c2nnc3ccc(SCC(=O)Nc4nc5ccccc5s4)nn23)cc1OC	8.3µM*	-1%	61	-1	-6	u
Cc1c(Cc2ccccc2)c(=O)oc2cc(OCC(=O)N[C@@H](Cc3ccccc3)C(=O)O)ccc12	-27%	13%	13	0	2	u
COc1ccc(NC(=O)CSc2nc(N)c3cc4c(nc3n2)CCCC4)cc1	63%	2%	41	47*	61*	52%
Cc1cccc(N(C(=O)CCC(=O)Nc2cc(C)on2)C(C(=O)NC2CCCC2)c2ccc(C)o2)c1 (stereo not drawn)	u	u	0	26*	28*	12%
Cc1cc(=O)oc(C)c1C(=O)N1CCN(C(c2ccccc2)c2ccccc2)CC1	13µM*	u	0	-2	1	9.3µM*
CCC(C)(C)C1CCC2(CC1)NC(=O)N(CC(=O)N(C)CCOc1ccc(Cl)cc1)C2=O (stereo not drawn)	13%	u	u	x	x	16%
Cc1ccc(-c2csc(NCCn3c(C)nc4cc(C(F)(F)F)ccc43)n2)cc1	x	u	-13	x	x	x
CCCCCn1c(SCC#N)nc2cc(C(=O)NCC3CCCO3)ccc2c1=O (stereo not drawn)	7%	u	-28	4	5	4.7µM*
COc1cc(-c2cc(C(=O)O)c3cc4ccccc4cc3n2)cc(OC)c1OC	x	x	-21	x	x	x
Cc1c(-c2ccccc2)n[nH]c1C(=O)NN	15%	-3%	-9	43*	97*	79%
